PubChem BioAssay (NCI)
This is part of a sample that, as a whole, favours compounds with a hit. Of some 83,000 tested, about 20% had one in any assay.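 In brief: 96-well plates, 48 h treatment, single concentration, percent growth endpoint.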 Calls of active or inactive are those of the source. Rule for the calls: active = growth percent below 10; inactive = the rest.

What follows are molecules tested on HL-60(TB) leukemia (assay: NCI-60 one-dose screen, 48 h (100 = growth as untreated, 0 = no growth, -100 = all killed)). Settings: 10 µM unless noted.

Row | SMILES | growth
1 | COc1ccc(-c2csc(NC(=O)CSc3nc(-c4ccccc4)cc(=O)[nH]3)n2)cc1 | 52.4% (inactive)
2 | Nc1ccc(N2CCOCC2)cc1 | 81.8% (inactive)
3 | Cc1ccc2nc(-c3c(N)n[nH]c3CCCO)[nH]c(=O)c2c1 | 108% (inactive)
